Legend:
Experiment in all cases: DAPPL (digital affinity profiling via proximity ligation, sequencing); 10 mM Tris-HCl pH 7.5, 50 mM NaCl, 1 mM DTT, 4% glycerol, room temperature, 30 min; GST-TFs on glutathione beads, 16-mer random dsDNA library, 0.1% formaldehyde crosslink after washing; high values mean tight binding
Conditions in all cases: protein: recombinant; tags: N-terminal GST; dsDNA, one strand shown
FLI1 = biological target: T1, FLI1 (Homo sapiens, UniProt Q01543 1-452)
T1 sequence: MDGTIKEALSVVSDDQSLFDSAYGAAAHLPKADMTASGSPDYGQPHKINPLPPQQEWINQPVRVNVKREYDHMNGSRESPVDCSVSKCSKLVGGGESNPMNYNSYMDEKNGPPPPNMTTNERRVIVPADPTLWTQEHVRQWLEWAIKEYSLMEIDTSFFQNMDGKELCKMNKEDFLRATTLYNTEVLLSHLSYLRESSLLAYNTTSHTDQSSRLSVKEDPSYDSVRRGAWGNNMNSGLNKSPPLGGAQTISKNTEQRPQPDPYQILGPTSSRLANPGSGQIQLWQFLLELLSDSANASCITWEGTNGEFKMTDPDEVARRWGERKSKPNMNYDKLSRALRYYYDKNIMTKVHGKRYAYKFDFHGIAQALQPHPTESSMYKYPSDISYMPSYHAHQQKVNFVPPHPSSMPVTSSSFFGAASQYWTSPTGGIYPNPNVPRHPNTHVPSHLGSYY
In short: (§1)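 The binding signal reported is, for every hexamer, its read frequency for a factor over its read frequency for the tag-only sample. Reads came from pools of yeast-expressed, GST-fused human transcription factors on glutathione beads, barcoded with DNA and mixed with that sample, which were incubated with 200 nmole of a random double-stranded 16-mer DNA library in Tris/NaCl/DTT/glycerol buffer at room temperature for 30 min. After washing, the pools were crosslinked with 0.1% formaldehyde, proximity-ligated with BsaI/T4 ligase for 1 h at 37 °C, PCR-amplified and sequenced on an Illumina NextSeq500.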

ELK1 = biological target: T2, ELK1 (Homo sapiens, UniProt P19419 1-428)
T2 sequence: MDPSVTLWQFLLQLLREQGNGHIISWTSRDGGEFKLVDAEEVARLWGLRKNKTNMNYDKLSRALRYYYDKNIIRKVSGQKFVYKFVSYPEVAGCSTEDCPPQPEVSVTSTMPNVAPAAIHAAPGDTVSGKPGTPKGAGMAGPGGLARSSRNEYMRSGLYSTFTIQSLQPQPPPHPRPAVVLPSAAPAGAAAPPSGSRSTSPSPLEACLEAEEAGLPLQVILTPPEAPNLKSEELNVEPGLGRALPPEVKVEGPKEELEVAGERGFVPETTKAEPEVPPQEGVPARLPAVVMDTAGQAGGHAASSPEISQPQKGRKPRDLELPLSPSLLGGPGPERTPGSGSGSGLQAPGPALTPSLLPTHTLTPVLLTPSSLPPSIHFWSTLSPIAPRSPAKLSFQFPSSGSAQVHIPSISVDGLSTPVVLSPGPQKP
In short: as §1

GABPA = biological target: T3, GABPA (Homo sapiens, UniProt Q06546 1-454)
T3 sequence: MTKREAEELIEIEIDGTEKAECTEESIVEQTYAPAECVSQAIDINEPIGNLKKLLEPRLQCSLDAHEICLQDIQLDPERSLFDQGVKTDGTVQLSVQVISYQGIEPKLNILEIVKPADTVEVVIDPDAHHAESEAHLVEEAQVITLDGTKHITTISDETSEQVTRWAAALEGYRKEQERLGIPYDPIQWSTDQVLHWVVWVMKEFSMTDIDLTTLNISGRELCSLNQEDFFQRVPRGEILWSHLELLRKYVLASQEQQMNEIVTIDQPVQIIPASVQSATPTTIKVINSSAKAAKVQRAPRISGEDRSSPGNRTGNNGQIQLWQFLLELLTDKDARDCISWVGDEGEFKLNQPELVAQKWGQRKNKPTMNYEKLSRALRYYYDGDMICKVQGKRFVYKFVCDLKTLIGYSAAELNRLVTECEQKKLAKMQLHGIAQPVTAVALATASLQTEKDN
In short: as §1

ERG = biological target: T4, ERG (Homo sapiens, UniProt P11308 1-479)
T4 sequence: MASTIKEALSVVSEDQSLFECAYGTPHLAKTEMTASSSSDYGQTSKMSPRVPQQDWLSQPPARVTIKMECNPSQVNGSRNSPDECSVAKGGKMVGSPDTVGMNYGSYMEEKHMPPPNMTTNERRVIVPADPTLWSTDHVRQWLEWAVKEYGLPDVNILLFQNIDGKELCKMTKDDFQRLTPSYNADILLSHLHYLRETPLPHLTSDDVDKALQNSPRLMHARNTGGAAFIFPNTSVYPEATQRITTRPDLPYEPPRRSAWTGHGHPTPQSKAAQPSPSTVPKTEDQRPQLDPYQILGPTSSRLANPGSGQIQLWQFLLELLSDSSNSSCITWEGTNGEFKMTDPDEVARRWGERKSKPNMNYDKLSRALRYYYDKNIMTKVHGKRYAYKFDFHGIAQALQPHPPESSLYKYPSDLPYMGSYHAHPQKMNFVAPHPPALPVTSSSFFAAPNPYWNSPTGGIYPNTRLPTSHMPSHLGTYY
In short: as §1

ELF1 = ELF1 (Homo sapiens, UniProt P32519 1-619)
In short: as §1

EHF = biological target: T5, EHF (Homo sapiens, UniProt Q9NZC4 1-300)
T5 sequence: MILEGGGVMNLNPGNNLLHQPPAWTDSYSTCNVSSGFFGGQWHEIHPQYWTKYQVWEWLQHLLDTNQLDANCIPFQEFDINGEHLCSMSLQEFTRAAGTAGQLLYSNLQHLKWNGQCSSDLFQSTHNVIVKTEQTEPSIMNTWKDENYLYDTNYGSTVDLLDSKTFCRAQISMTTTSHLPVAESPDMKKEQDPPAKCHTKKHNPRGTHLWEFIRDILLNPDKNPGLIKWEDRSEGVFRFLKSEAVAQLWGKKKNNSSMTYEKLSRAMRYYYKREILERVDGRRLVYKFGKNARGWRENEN
In short: as §1

SPI1 = SPI1 (Homo sapiens, UniProt P17947 1-270)
In short: as §1

SPIB = SPIB (Homo sapiens, UniProt Q01892 1-262)
In short: as §1

ELK3 = biological target: T6, ELK3 (Homo sapiens, UniProt P41970 1-407)
T6 sequence: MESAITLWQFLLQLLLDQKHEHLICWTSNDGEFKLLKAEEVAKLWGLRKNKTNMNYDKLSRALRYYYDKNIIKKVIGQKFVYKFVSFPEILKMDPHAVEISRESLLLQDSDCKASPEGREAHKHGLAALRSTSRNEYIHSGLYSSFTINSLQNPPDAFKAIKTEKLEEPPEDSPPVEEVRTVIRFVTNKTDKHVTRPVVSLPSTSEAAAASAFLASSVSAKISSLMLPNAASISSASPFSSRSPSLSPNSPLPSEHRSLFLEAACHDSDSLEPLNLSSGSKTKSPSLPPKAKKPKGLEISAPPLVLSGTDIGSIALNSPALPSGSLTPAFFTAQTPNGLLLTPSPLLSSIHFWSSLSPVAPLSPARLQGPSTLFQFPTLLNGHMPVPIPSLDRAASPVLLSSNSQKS
In short: as §1

Sequence of SPIB (Q01892 whole entry): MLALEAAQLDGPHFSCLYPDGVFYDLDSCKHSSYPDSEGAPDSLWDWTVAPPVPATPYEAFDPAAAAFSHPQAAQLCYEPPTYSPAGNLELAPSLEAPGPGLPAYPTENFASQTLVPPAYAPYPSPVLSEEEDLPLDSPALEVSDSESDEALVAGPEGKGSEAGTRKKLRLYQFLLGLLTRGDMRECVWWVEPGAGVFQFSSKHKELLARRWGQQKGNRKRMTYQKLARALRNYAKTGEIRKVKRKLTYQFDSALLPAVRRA
Sequence of ELF1 (P32519 whole entry): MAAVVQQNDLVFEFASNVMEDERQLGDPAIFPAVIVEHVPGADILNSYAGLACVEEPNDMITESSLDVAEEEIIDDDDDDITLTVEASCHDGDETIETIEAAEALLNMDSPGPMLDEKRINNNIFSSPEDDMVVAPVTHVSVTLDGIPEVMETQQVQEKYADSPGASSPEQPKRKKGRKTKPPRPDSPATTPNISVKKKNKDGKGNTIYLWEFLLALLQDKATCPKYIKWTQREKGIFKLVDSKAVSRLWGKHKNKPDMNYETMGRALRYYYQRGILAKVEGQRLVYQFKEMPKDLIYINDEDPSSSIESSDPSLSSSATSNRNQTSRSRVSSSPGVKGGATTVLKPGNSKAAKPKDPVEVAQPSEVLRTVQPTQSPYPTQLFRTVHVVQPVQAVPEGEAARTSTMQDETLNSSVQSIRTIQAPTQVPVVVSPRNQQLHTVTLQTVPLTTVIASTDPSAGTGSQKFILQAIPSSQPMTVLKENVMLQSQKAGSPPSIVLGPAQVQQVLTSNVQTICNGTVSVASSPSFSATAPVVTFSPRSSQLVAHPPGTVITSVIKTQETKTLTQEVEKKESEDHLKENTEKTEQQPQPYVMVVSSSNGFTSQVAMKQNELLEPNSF

Row | Sequence | binding signal (FLI1) | binding signal (ELK1) | binding signal (GABPA) | binding signal (ERG) | binding signal (ELF1) | binding signal (EHF) | binding signal (SPI1) | binding signal (SPIB) | binding signal (ELK3)
1 | AGTACA | 1.13 fold enrichment (6-mer frequency, TF over GST control) | 1.16 fold enrichment (6-mer frequency, TF over GST control) | 1.12 fold enrichment (6-mer frequency, TF over GST control) | 1.19 fold enrichment (6-mer frequency, TF over GST control) | 1.08 fold enrichment (6-mer frequency, TF over GST control) | 1.13 fold enrichment (6-mer frequency, TF over GST control) | 1.17 fold enrichment (6-mer frequency, TF over GST control) | 1.07 fold enrichment (6-mer frequency, TF over GST control) | 1.31 fold enrichment (6-mer frequency, TF over GST control)
2 | CATATC | 1.25 fold enrichment (6-mer frequency, TF over GST control) | 1.39 fold enrichment (6-mer frequency, TF over GST control) | 1.26 fold enrichment (6-mer frequency, TF over GST control) | 1.37 fold enrichment (6-mer frequency, TF over GST control) | 1.32 fold enrichment (6-mer frequency, TF over GST control) | 1.36 fold enrichment (6-mer frequency, TF over GST control) | 1.3 fold enrichment (6-mer frequency, TF over GST control) | 1.32 fold enrichment (6-mer frequency, TF over GST control) | 1.34 fold enrichment (6-mer frequency, TF over GST control)
3 | GACCTG | 1.19 fold enrichment (6-mer frequency, TF over GST control) | 1.26 fold enrichment (6-mer frequency, TF over GST control) | 1.19 fold enrichment (6-mer frequency, TF over GST control) | 1.26 fold enrichment (6-mer frequency, TF over GST control) | 1.27 fold enrichment (6-mer frequency, TF over GST control) | 1.28 fold enrichment (6-mer frequency, TF over GST control) | 1.26 fold enrichment (6-mer frequency, TF over GST control) | 1.17 fold enrichment (6-mer frequency, TF over GST control) | 1.35 fold enrichment (6-mer frequency, TF over GST control)
4 | CTGCCG | 1.28 fold enrichment (6-mer frequency, TF over GST control) | 1.45 fold enrichment (6-mer frequency, TF over GST control) | 1.36 fold enrichment (6-mer frequency, TF over GST control) | 1.26 fold enrichment (6-mer frequency, TF over GST control) | 1.34 fold enrichment (6-mer frequency, TF over GST control) | 1.39 fold enrichment (6-mer frequency, TF over GST control) | 1.22 fold enrichment (6-mer frequency, TF over GST control) | 1.41 fold enrichment (6-mer frequency, TF over GST control) | 1.27 fold enrichment (6-mer frequency, TF over GST control)
5 | AATGGG | 1.26 fold enrichment (6-mer frequency, TF over GST control) | 1.24 fold enrichment (6-mer frequency, TF over GST control) | 1.18 fold enrichment (6-mer frequency, TF over GST control) | 1.16 fold enrichment (6-mer frequency, TF over GST control) | 1.2 fold enrichment (6-mer frequency, TF over GST control) | 1.29 fold enrichment (6-mer frequency, TF over GST control) | 1.34 fold enrichment (6-mer frequency, TF over GST control) | 1.22 fold enrichment (6-mer frequency, TF over GST control) | 1.08 fold enrichment (6-mer frequency, TF over GST control)
6 | CACTAC | 1.38 fold enrichment (6-mer frequency, TF over GST control) | 1.37 fold enrichment (6-mer frequency, TF over GST control) | 1.36 fold enrichment (6-mer frequency, TF over GST control) | 1.31 fold enrichment (6-mer frequency, TF over GST control) | 1.33 fold enrichment (6-mer frequency, TF over GST control) | 1.28 fold enrichment (6-mer frequency, TF over GST control) | 1.17 fold enrichment (6-mer frequency, TF over GST control) | 1.36 fold enrichment (6-mer frequency, TF over GST control) | 1.27 fold enrichment (6-mer frequency, TF over GST control)
7 | ACGACA | 1.16 fold enrichment (6-mer frequency, TF over GST control) | 1.05 fold enrichment (6-mer frequency, TF over GST control) | 1.18 fold enrichment (6-mer frequency, TF over GST control) | 1.17 fold enrichment (6-mer frequency, TF over GST control) | 1.07 fold enrichment (6-mer frequency, TF over GST control) | 1.27 fold enrichment (6-mer frequency, TF over GST control) | 1.09 fold enrichment (6-mer frequency, TF over GST control) | 1.16 fold enrichment (6-mer frequency, TF over GST control) | 1.11 fold enrichment (6-mer frequency, TF over GST control)
8 | CGACAT | 1.37 fold enrichment (6-mer frequency, TF over GST control) | 1.23 fold enrichment (6-mer frequency, TF over GST control) | 1.25 fold enrichment (6-mer frequency, TF over GST control) | 1.31 fold enrichment (6-mer frequency, TF over GST control) | 1.25 fold enrichment (6-mer frequency, TF over GST control) | 1.26 fold enrichment (6-mer frequency, TF over GST control) | 1.27 fold enrichment (6-mer frequency, TF over GST control) | 1.3 fold enrichment (6-mer frequency, TF over GST control) | 1.4 fold enrichment (6-mer frequency, TF over GST control)

Reference: PMC7862700, “An all-to-all approach to the identification of sequence-specific readers for epigenetic DNA modifications on cytosine”
